# From PubChem BioAssay (Tox21)
# Inconclusive results are not listed. The source made the active and inactive calls. Calls follow the shape of the dose curve; as a rule, active = well fitted activation curve with a large enough effect in the repeat runs; inconclusive = weak or mixed curves; inactive = flat fitted curve, though single readings scatter.
# Test: A CellTox Green Cytotoxicity Assay to monitor cytotoxicity in HepG2 cells - 32 hour (AID 1224883); also: nearly all actives have a fitted effect of over 50% in size
# Details: CellTox Green fluorescence; series mostly up to 76.8 µM; cytotoxicity increase: at the top concentration
# Source text: National Center for Advancing Translational Sciences [NCATS]
# NIH Chemical Genomics Center [NCGC]
# U.S. Environmental Protection Agency [EPA]
# National Institutes of Environmental Health Sciences [NIEHS]
# National Toxicology Program [NTP]
# Cell-based models are critical for drug discovery. Determining the natural cytotoxic effects resulting from test compounds is an essential research activity. A CellTox Green Cytotoxicity Assay to monitor cytotoxicity in real time of continues cell culture during 40 hours of the compound treatment was used to screen Tox21 10K library compounds in HepG2 cells. CellTox Green Cytotoxicity Assay is a nonlytic, homogeneous, biofluorescent method to measure cytotoxicity in cell culture after experimental manipulation. The assay system uses a proprietary asymmetric cyanine dye that is excluded from viable cells but preferentially stains the dead cell's DNA. […] Viable cells produce no appreciable increases in fluorescence. Therefore, the fluorescence signal produced by the binding interaction with dead cell DNA is proportional to cytotoxicity.
# The mixture of HepG2 cell suspension and reagents were dispensed at 600cells/6 ul/well in 1536-well tissue culture treated black solid bottom plates using a Multidrop dispenser. After the assay plates were incubated at a 37 C/5% CO2 incubator for 5 hours, 23 nL of compounds dissolved in DMSO, positive and negative controls was transferred to the assay plate by a pintool work station. The plates were incubated at 37 C for 40 hours. The fluorescence intensity were measured at 0h, 8h, 16h, 24h, 32h and 40h time points using ViewLux plate reader during compound treatment.
# % is scaled to controls: 0 for no effect and ±100 for the full control effect; potency is read from the fitted curve at half-maximal effect.
SMILES,cytotoxicity increase,Potency
O=C(O)CC(=O)O,8.26% (inactive),–
O=C1C=CC(=O)N1c1ccccc1,–,13.8 µM (active)
C/C=C/C(=O)C1=C(C)CCCC1(C)C,21.8% (inactive),–
O=S(=O)(O)CCCN1CCOCC1,-15.6% (inactive),–
CCC(C)c1ccccc1 (stereo not given),-9.6% (inactive),–
C[Si](C)O[Si](C)C,1.43% (inactive),–
OCCN1CN(CCO)CN(CCO)C1,-21.5% (inactive),–
CC(C)(C)C1=CC(=O)C=C(C(C)(C)C)C1=O,-0.224% (inactive),–
C=C(C)CCCC,-1.54% (inactive),–
Clc1ccccc1CN1CCc2sccc2C1,-1.4% [at 35.3 µM] (inactive),–
CCCCN(C)C,1.91% (inactive),–
CC1=CP(=O)(c2ccccc2)CC1 (stereo not given),-5.27% (inactive),–
Cc1cccc(N(C)C)c1,8.95% (inactive),–
COc1cccc(O)c1,-1.18% (inactive),–
Cc1cn[nH]c1,3.98% [at 35.3 µM] (inactive),–
CC[N+](CC)(CC)Cc1ccccc1,13% (inactive),–
CNCC[C@H](Oc1cccc2ccccc12)c1cccs1,–,19 µM (active)
C[Si](C)(C)Cl,-0.795% (inactive),–
CCCCCCCCCCCCCOP(=O)(O)O,-12.4% (inactive),–
CCN=c1cc2oc3cc(NCC)c(C)cc3c(-c3ccccc3C(=O)OCC)c-2cc1C,–,21.8 µM (active)

SMILES,cytotoxicity increase,Potency
COc1cc(C(=O)NS(=O)(=O)c2ccccc2C)ccc1Cc1cn(C)c2ccc(NC(=O)OC3CCCC3)cc12,3.93% [at 35.3 µM] (inactive),–
Cc1cc(C)c(C=O)c(C)c1,-14.3% (inactive),–
C/C=C/c1ccc(OC)c(OC)c1,-3.03% (inactive),–
CNC(=S)NN,26% (inactive),–
Cc1cncc(C)c1,5.45% (inactive),–
O=C=NCc1cccc(CN=C=O)c1,-2.41% [at 15.8 µM] (inactive),–
C/C=C/C(=O)Oc1c(CCCCCC(C)C)cc([N+](=O)[O-])cc1[N+](=O)[O-],–,38.9 µM (active)
CCCCOC(=O)C(C)CC (stereo not given),1.18% (inactive),–
CC(C)=CCCC(C)O (stereo not given),13.9% (inactive),–
COCC(=O)O[C@]1(CCN(C)CCCc2nc3ccccc3[nH]2)CCc2cc(F)ccc2[C@@H]1C(C)C,–,10.7 µM (active)
S=C(SSSSSSC(=S)N1CCCCC1)N1CCCCC1,16.8% [at 15.8 µM] (inactive),–
COc1ccc2sc(C(=O)Nc3nnn[nH]3)c(OC(C)C)c2c1,1.36% (inactive),–
SCCCCCCCCS,–,19.5 µM (active)
Brc1ccccn1,-12% (inactive),–
COc1ccccc1OCCNCC(O)COc1cccc2[nH]c3ccccc3c12 (stereo not given),–,23.9 µM (active)
CC(C)N=C(N)/N=C(\N)Nc1ccc(Cl)cc1,–,26.8 µM (active)
CCCCCCOc1cc(C)c(O)c(C)c1C,–,24.8 µM (active)
Clc1cc(Cl)c(-c2c(Cl)c(Cl)cc(Cl)c2Cl)cc1Cl,-17% [at 35.3 µM] (inactive),–
COc1cccc(OC)c1O,-8.04% (inactive),–
CCCC(=O)OCC(COC(=O)CCC)OC(=O)CCC,15.1% (inactive),–
